Experimental findings from PubChem BioAssay (Tox21) are described below.

SMILES strings stand for the structures. Records with an inconclusive call do not appear. The source made the active and inactive calls. Unless noted, calls follow the shape of the dose curve; as a rule, active = well fitted curve in the direction sought with a large enough effect in the repeat runs; inconclusive = weak or mixed curves; inactive = no such curve, though single readings can be large; an effect the other way counts as inactive or inconclusive.

Experiment [1] is described as follows: qHTS assay to identify small molecule antagonists of the thyroid receptor (TR) signaling pathway - cell viability counter screen (AID 743064). Also: nearly all actives have a fitted effect of over 50% in size. Also: potency is read from the fitted curve at half-maximal effect. The conditions noted are these: GH3.TRE-Luc viability, CellTiter-Fluor, 24 h; series mostly up to 70.3 µM. In short, it runs like this:
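In-well cytotoxicity read by CellTiter-Fluor (30 min, 37 C) following 23.5 h exposure of GH3 cells bearing a TRE-luciferase sensor. Compounds were added alongside 1 nM (final) T3 to drive TR transactivation.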
Background: In qHTS, concentration-response curves come from the screen itself.

Experiment [2] is described as follows: qHTS assay to identify small molecule antagonists of the thyroid receptor (TR) signaling pathway (AID 743065). Also: nearly all actives have a fitted effect of over 55% in size. The conditions noted are these: GH3.TRE-Luc, T3-stimulated luciferase inhibition, 23.5 h; series mostly up to 70.3 µM. The method in brief: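 GH3.TRE-Luc rat pituitary cells (two TREs driving luciferase) were dosed with compound, then stimulated with 1 nM T3 (final) for 23.5 h at 37 C. ONE-Glo luminescence was the read-out, with CellTiter-Fluor fluorescence as the cytotoxicity counter-screen.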

Experiment [3] has as its system thyroid hormone receptor (rat, GH3 cells). Nature of the experiment: qHTS assay to identify small molecule agonists of the thyroid receptor (TR) signaling pathway (AID 743066; calls by dose curve). The conditions noted are these: GH3.TRE-Luc cells, TR agonist luciferase, 24 h; series mostly up to 83.9 µM.
Experiment [4] is described as follows: qHTS assay to identify small molecule antagonists of the estrogen receptor alpha (ER-alpha) signaling pathway - cell viability counter screen (AID 743074; calls by dose curve;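 also: HEK293 cells carrying ER-alpha-UAS-bla reporter stimulated with 17beta-estradiol; nearly all actives have a fitted effect of over 45% in size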). The conditions noted are these: ERalpha-bla HEK293 viability, CellTiter-Glo luminescence, 18 h; series mostly up to 69.4 µM.
Experiment [5] is described as follows: qHTS assay to identify small molecule antagonists of the estrogen receptor alpha (ER-alpha) signaling pathway using the BG1 cell line - cell viability counter screen (AID 743081).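 Also: compound given together with 17beta-estradiol as the ER stimulus; nearly all actives have a fitted effect of over 45% in size.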 The conditions noted are these: BG1Luc4E2 viability, CellTiter-Fluor, 22 h; series mostly up to 70.3 µM.
In experiment [6] the target is Aromatase (Homo sapiens) (UniProt P11511). Nature of the experiment: qHTS assay to identify aromatase inhibitors (AID 743083). Also: nearly all actives have a fitted effect of over 55% in size. The conditions noted are these: MCF-7 aro ERE, testosterone-driven ERE luciferase, 24 h; series mostly up to 70.3 µM.
The target in experiment [7] is Estrogen receptor (Homo sapiens) (UniProt P03372). Kind of experiment: qHTS assay to identify small molecule antagonists of the estrogen receptor alpha (ER-alpha) signaling pathway (AID 743069; active = well fitted curve in the direction sought with a large enough effect in the signal ratio in the repeat runs, not every such curve was filed as active; the % refers to the signal ratio). The conditions noted are these: HEK293 ER-alpha-UAS-bla, beta-lactamase ratio, antagonist mode; series mostly up to 69.4 µM. The method in brief:
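HEK293 ER-alpha-UAS-bla GripTite cells, held overnight in 2% charcoal-stripped FBS, 5,000 cells/well, preincubated 4 h, then compound plus 17beta-estradiol for 18 h at 37C. Beta-lactamase read by LiveBLAzer B/G FRET substrate, 2 h at room temperature.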

The target is the same in experiment [8]. Nature of the experiment: qHTS assay to identify small molecule agonists of the estrogen receptor alpha (ER-alpha) signaling pathway (AID 743075; calls by dose curve). The conditions noted are these: HEK293 ER-alpha-UAS-bla, beta-lactamase FRET ratio, 18 h; series mostly up to 70.1 µM.
Experiment [9] shares this target. Nature of the experiment: qHTS assay to identify small molecule agonists of the estrogen receptor alpha (ER-alpha) signaling pathway using the BG1 cell line (AID 743079). Also: nearly all actives have a fitted effect of over 20% in size. Also: potency is read from the fitted curve at half-maximal effect. The conditions noted are these: BG1Luc4E2 cells, ERE-luciferase agonist, 22 h; series mostly up to 70.3 µM.
The nature of experiment [10]: qHTS assay to identify small molecule antagonists of the estrogen receptor alpha (ER-alpha) signaling pathway using the BG1 cell line (AID 743080; calls by dose curve;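 also: BG1 cells stimulated with 17beta-estradiol alongside compound; nearly all actives have a fitted effect of over 25% in size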). The conditions noted are these: BG1Luc4E2 ERE-luciferase antagonist mode, luminescence; series mostly up to 70.3 µM. The method in brief:
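Luciferase inhibition measured with ONE-Glo after 30 min at RT in BG1Luc4E2 cells given test compounds and 17beta-estradiol for 21.5 h at 37 C; CellTiter-Fluor viability read in the same wells beforehand.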

Chain of Aromatase (Homo sapiens) (P11511 whole entry, looked up): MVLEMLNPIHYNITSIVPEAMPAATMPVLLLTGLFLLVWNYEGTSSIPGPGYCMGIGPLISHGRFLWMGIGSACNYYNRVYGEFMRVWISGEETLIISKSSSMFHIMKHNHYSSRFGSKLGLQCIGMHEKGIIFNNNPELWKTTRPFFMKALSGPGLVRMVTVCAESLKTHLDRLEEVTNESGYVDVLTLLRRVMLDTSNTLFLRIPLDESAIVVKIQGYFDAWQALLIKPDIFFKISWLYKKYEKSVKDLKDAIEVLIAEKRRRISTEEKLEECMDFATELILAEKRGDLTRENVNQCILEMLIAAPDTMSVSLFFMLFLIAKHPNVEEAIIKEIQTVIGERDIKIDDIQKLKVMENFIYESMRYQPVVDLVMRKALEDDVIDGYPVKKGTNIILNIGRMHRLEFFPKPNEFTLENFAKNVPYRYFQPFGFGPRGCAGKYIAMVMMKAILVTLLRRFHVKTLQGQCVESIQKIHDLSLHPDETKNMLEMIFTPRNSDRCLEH
Chain of Estrogen receptor (Homo sapiens) (P03372 whole entry, looked up): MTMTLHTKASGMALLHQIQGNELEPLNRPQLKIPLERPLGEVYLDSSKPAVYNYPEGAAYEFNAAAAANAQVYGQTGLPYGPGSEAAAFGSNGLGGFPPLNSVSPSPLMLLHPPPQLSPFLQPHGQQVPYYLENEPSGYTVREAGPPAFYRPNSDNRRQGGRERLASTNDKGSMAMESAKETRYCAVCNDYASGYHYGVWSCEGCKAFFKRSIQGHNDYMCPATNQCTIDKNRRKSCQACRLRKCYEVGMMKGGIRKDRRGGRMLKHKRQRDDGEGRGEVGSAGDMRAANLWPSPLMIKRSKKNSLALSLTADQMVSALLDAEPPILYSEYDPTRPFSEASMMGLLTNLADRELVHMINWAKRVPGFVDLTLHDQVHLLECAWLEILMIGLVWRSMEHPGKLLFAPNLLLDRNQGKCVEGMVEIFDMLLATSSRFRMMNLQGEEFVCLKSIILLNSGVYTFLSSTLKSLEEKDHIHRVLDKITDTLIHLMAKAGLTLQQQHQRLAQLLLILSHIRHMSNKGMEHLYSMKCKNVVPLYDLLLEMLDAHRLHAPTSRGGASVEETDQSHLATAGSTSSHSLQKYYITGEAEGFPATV

Take `CCCC[C@H]1CN(CC2CCOCC2)C(=O)OC12CCN(C1(C)CCN(C(=O)c3c(C)ncnc3C)CC1)CC2`: the Potency entry in experiment [1], in [2], in experiment [3], in [5] and in experiment [6] was “inactive” in each case. Further, in experiment [4], the outcome was inactive.
Take `Cc1cccc(Oc2ccccc2)c1`: the Potency entry in experiment [1], in experiment [3], in [7], in experiment [8], in experiment [9] and in [10] was “inactive” each time. Further, in experiment [5], the Potency entry is “inactive”. In experiment [4], the call was inactive.
As for `CCCCOc1ccc(CC(=O)NO)cc1`, the Potency result in [1], in [2], in experiment [3], in experiment [5] and in [6] was “inactive” in each case.
Regarding `O=C(NS(=O)(=O)/C=C/c1cccs1)c1ccc(F)cc1Br`, the Potency entry in [1], in experiment [3], in experiment [5] and in [6] was “inactive” each time. Also, the compound was called inactive in experiment [4]. In experiment [9], the Potency is 68.6 µM (active).
Take `CC(=O)Nc1ccc(/C=N/NC(N)=S)cc1`: the Potency result in experiment [1], in experiment [3], in experiment [5] and in experiment [6] was “inactive” throughout. Moreover, the result in [4] was inactive.
As for `CC(C)CCCCCCOC(=O)c1ccc(C(=O)OCCCCCCC(C)C)c(C(=O)OCCCCCCC(C)C)c1`, the Potency result in experiment [1], in [3], in experiment [5] and in [6] was “inactive” each time. Besides, the compound was called inactive in experiment [4].
In the case of `CC(C)c1ccccc1C(C)C`, the Potency in [1] is 54.5 µM (active). The Potency entry in experiment [3], in experiment [5] and in experiment [6] was “inactive” in each case. Besides, the compound was called inactive in experiment [4].
Take `CC1(C)[C@H]2CC[C@]1(C)[C@H](O)C2`: the Potency result in experiment [1], in [3], in [5] and in [6] was “inactive” each time. For the same compound, the outcome in [4] was inactive.
